Rows were chosen to be rich in hits. Some 0.87% of all compounds tested hit in one or more screens of this group.
RECQ1 inh-1 – inhibitors of human RECQ1 DNA helicase; AID 2549; P46063; 240,000 compounds, 0.54% hits; RECQ1 DNA unwinding, red fluorescence kinetic read; Potency, µM (series often up to 57.3 µM), most hits filed as inhibitors; also: nearly all actives have a fitted effect of over 30% in size
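RECQ1T1 50 nM; forked duplex (20 bp + 30-nt ss tails) 200 nM, ATP 2 mM final; pH 8.0, 2 mM MgCl2, 2.5 ug/ml poly(dI-dC); 15 min compound preincubation; discontinuous kinetic read over 2 h at RT.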
GCN5L2 inh – blocks human GCN5L2 histone acetyltransferase. AID 504327. Q92830. Potency, µM (doses to about 58.9 µM), actives largely listed as inhibitors. 390,000 compounds, 0.21% hits. GCN5L2 HAT assay, ThioGlo1 CoA-SH fluorescence
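Titration-based screen in which CoA formation is detected via maleimide probe ThioGlo1 (50uM) turning fluorescent on thiol reaction; substrates H3(1-25) 75uM and acetyl-CoA 70uM, GCN5L2 20nM, 20 min incubation at room temperature.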
TDP1 block – TDP1 (human) enzyme inhibition. recombinant TDP1, AlphaScreen DNA substrate cleavage. Potency, µM (top dose mostly 130 µM), actives largely listed as inhibitors. 350,000 compounds, 0.28% hits. AID 485290; also: nearly all actives have a fitted effect of over 40% in size
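Enzyme-compound mixtures sat 15 min at room temperature, followed by a 5 min reaction with 15 nM final substrate and 10 min with AlphaScreen beads. Recombinant human Tdp1 was used at 1 nM final.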
BLM helicase inh – inhibitors of human Bloom syndrome helicase BLM; recombinant BLM DNA unwinding, fluorescence dequenching; Potency, µM (highest dose often 56.1 µM), most hits filed as inhibitors; 350,000 compounds, 0.2% hits; also: nearly all actives have a fitted effect of over 35% in size
Target sequence (P54132 whole entry, looked up): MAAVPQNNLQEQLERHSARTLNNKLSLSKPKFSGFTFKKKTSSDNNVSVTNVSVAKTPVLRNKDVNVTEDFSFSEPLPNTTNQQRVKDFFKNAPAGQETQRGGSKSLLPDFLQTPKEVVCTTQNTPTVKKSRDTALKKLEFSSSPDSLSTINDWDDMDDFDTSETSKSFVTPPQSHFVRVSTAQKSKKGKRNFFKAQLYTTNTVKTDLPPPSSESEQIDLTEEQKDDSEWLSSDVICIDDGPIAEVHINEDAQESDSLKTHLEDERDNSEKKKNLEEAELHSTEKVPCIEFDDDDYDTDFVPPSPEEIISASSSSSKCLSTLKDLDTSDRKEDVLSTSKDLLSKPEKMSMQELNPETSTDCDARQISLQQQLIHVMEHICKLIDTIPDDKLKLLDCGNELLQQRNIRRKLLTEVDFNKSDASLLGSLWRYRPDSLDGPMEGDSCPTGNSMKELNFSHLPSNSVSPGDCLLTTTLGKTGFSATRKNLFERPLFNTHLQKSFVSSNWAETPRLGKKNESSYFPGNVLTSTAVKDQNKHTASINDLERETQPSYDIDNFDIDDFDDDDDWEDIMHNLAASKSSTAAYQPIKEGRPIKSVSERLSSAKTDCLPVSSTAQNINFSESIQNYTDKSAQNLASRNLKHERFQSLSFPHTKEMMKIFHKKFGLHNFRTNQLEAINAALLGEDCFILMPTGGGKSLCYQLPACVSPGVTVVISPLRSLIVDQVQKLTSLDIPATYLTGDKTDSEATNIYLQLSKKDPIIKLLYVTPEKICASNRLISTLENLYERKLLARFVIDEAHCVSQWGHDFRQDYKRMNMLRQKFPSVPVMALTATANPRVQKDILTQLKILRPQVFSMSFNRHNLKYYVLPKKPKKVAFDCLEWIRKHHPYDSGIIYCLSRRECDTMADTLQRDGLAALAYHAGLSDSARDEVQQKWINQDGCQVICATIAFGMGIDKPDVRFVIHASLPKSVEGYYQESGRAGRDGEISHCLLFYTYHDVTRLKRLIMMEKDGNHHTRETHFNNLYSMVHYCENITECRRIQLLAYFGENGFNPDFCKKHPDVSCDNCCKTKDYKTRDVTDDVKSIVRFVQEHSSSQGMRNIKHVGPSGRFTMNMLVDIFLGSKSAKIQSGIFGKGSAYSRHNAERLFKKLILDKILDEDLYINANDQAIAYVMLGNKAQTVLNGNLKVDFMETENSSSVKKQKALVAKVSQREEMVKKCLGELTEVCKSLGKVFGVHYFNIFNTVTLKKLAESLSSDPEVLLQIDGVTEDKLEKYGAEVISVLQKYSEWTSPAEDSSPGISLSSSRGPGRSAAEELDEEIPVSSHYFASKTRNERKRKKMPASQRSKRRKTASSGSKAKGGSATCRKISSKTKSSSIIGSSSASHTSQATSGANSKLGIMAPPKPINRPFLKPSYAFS
APEX1 inh – inhibitors of human APE1 endonuclease; P27695; recombinant APE1, TAMRA/BHQ-2 abasic DNA cleavage fluorescence; Potency, µM (series often up to 65.8 µM), most hits filed as inhibitors; 350,000 compounds, 0.35% hits; also: nearly all actives have a fitted effect of over 55% in size
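Enzyme (0.75 nM final) and test compound are incubated 15 min at room temperature before adding 50 nM quenched THF abasic-site duplex. Cleavage dequenches TAMRA, followed at 525/598 nm over three reads one minute apart.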
RECQ1 conf – confirmation of human RECQ1 helicase inhibitors. Potency, µM (top dose mostly 229 µM), most hits filed as inhibitors. AID 2708. 610 compounds, 28% hits. shares compounds with RECQ1 inh-1. RECQ1 helicase DNA unwinding, fluorescence; also: nearly all actives have a fitted effect of over 45% in size
RECQ1 ADP FP – ADP displacement flagged in RECQ1 inhibitor counter-screen; shares compounds with RECQ1 inh-1; ADP fluorescence polarization displacement counterscreen; Potency, µM (top dose mostly 228 µM), most hits filed as inhibitors; 530 compounds, 27% hits; AID 2711; also: nearly all actives have a fitted effect of over 45% in size
RECQ1 inh-2 – confirmation of human RECQ1 helicase inhibitors. shares compounds with RECQ1 inh-1. recombinant RECQ1 DNA unwinding, red fluorescence. Potency, µM (top dose mostly 119 µM), actives largely listed as inhibitors. 1,100 compounds, 15% hits. AID 504841; also: nearly all actives have a fitted effect of over 50% in size
Numbers stand for hits; n = inactive; u = inconclusive; x = not tested or not shown; ! = not confirmed by another sample; [ ] = remark or other dose. Calls follow the shape of the dose curve; as a rule, active = well fitted curve in the direction sought with a large enough effect; inconclusive = small, poorly fitted or top-dose-only effect, or another doubt; inactive = no such curve, though single readings can be large; an effect the other way counts as inactive or inconclusive.

SMILES | RECQ1 inh-1 | GCN5L2 inh | TDP1 block | BLM helicase inh | APEX1 inh | RECQ1 inh-2 | others
COc1cccc(C2c3c(ncn(-c4ccccc4C)c3=N)Oc3ccc4ccccc4c32)c1 (configuration not stated) | x | x | n | x | x | x
COc1ccc2c(c1)CC/C(=C\c1ccc(OC)c(Cn3cccn3)c1)C2=O | n | n | n | n | n | x
Cc1c2c(=O)n(-c3nc4ccccc4s3)nc-2cc(O)n1Cc1ccccc1 | 22.4µM | u | n | 15.8µM | u | n | RECQ1 conf=44.7µM;RECQ1 ADP FP=n
CC1CCN(S(=O)(=O)c2ccc(NC(=O)N3c4ccccc4Sc4ccccc43)cc2)CC1 | n | n | n | n | n | x | RECQ1 conf=n;RECQ1 ADP FP=n
Cc1cc(C)cc(-n2c(C)nc3cc(C(=O)NCc4ccc(F)cc4)ccc32)c1 | x | n | n | n | x | x
CCCCC#Cc1ccc(C(=O)NNC(=O)Nc2ccccc2)o1 | 28µM | u | n | n | n | u
COc1ccc(CCn2c(N)c(C(=O)NCc3ccco3)c3nc4ccccc4nc32)cc1OC | u | u | n | n | u | n
O=c1cc(-c2ccccc2)nc2nc(-c3ccco3)[nH]n12 | 25µM | n | n | n | n | n
CCN1/C(=C/c2ccc3ccccc3[n+]2CC)C=Cc2ccccc21 | u | n[0.501 µM] | n | n | n | 50µM
COc1ccc(-n2c(C)cc(/C=C/c3nc(O)c([N+](=O)[O-])c(=O)[nH]3)c2C)cc1 | u | n | u | n | u | u
Cc1[nH]n(-c2ccccc2)c(=O)c1C=Nc1ccc(S(=O)(=O)N=C(N)N)cc1 | n | n | n | n | n | x
CC1(C)N=C(c2ccc(Cl)cc2)C(=O)N1 | 35.5µM | n | n | n | n | u
NC(=O)c1cc[n+](CC2=C(C(=O)[O-])N3C(=O)[C@@H](NC(=O)Cc4cccs4)[C@H]3SC2)cc1 | x | x | x | x | n | x
O=C(O)CCc1ccc(-c2ccc(Br)cc2)n1CC(=O)O | 32µM | n | n | n | n | u
CCN1CCN(c2cc(C)c3cc(NC(=O)c4ccc(OC)c(OC)c4)ccc3n2)CC1 | 22µM | n | n | n | n | u
Cc1ccc(C(=O)CSc2nnnn2Cc2ccccc2)cc1C | u | n | n | n | n | n
Cc1ccc(C2=CC(C)(c3ccc(C)cc3)Nc3nc(C(F)(F)F)nn32)cc1 (configuration not stated) | u | n | n | n | n | n
Cc1[nH]n(-c2ccccc2)c(=O)c1C=Nc1cnc2ccccc2c1 | n | n | n | n | n | x
COc1ccc(CCNC(=O)c2ccc3c(c2)N(Cc2cc(C)ccc2C)C(=O)c2ccccc2S3=O)cc1OC (configuration not stated) | x | n | n | n | x | x
CCOC(=O)c1sc(-c2ccc(Br)cc2)cc1N | 31.6µM | n | n | n | n | n
COc1ccc(-c2nc3c(c4c2C[C@H](c2ccccc2)OC4)CN(S(=O)(=O)c2ccc4c(c2)OCCN4C)CC3)c(C)c1 | n[11.5 µM] | x | n[21 µM] | n[12.4 µM] | n[12.4 µM] | x
N#Cc1nc(NCC(F)F)c2ncn(-c3cc(F)cc(F)c3)c2n1 | x | x | n | x | x | x
O=C(C1COc2ccccc2O1)N1CCCC1 (configuration not stated) | n | n | n | n | n | x
O=C(CCCN1C(=O)/C(=C\c2cccs2)SC1=S)Nc1ccc(O)cc1C(=O)O | x | n | n | n | n | x
CC1(C)CC2CC(C)(CN2S(=O)(=O)c2ccc(C(=O)Nc3cc(S(=O)(=O)N4CCOCC4)ccc3Cl)cc2)C1 (configuration not stated) | n | n | n | n | u | x | RECQ1 conf=n;RECQ1 ADP FP=n
SMILES | RECQ1 inh-1 | GCN5L2 inh | TDP1 block | BLM helicase inh | APEX1 inh | RECQ1 inh-2 | others
COc1cccc(NC(=O)CC2S/C(=N\S(=O)(=O)c3ccccc3)N(c3ccccc3)C2=O)c1 (configuration not stated) | 40µM | n | n | n | n | n
Cc1ccc(NC2=Nc3ccccc3N3C2=Nc2c(c(C)nn2-c2ccccc2)C3c2ccc(O)c(O)c2)cc1 (configuration not stated) | 32µM | n | n | n | n | u
CCOc1cccc(OCCOc2ccccc2[N+](=O)[O-])c1 | u | n | n | n | n | n
CCc1ccccc1-n1nnc(-c2nsc(NC(=O)c3ccc(C)c(C)c3)n2)c1C | x | n | n | n | x | x
CCOC(=O)C(C)Oc1cccc2c(=O)n(CC(=O)Nc3ccc4c(c3)OCCO4)ccc12 (configuration not stated) | n | n | n | n | n | x
COC(=O)C/C=C\[C@@H](C)[C@@H](/C=N\O[C@@H](C)c1cn([C@H]2COC[C@H]2O)nn1)OC | n[11.5 µM] | x | n[21 µM] | n[12.4 µM] | n[12.4 µM] | x
COc1ccc(-c2csc(NC(=O)c3ccccc3NS(=O)(=O)c3ccc(C)cc3)n2)cc1 | u | n | n | n | n | x
O=S1(=O)N=C(Oc2ccc(Cl)cc2)c2ccccc21 | x | x | n | x | x | x
CCOC(=O)C1=C(O)/C(=C/c2cc(OC)c(O)c(OC)c2)SC1=Nc1ccc(OC)cc1 | 14.1µM | n | n | n | u | u
O=C1c2ccccc2C(=O)N1Cc1ccncc1 | x | x | n | x | x | x
Cc1ccc2nc(/C(C#N)=C/c3ccc(-c4ccc(F)cc4F)o3)[nH]c2c1 | x | n | n[12.3 µM] | n | x | x
Nc1cc2sc(-c3ccc(C(=O)O)cc3)nc2cc1Cl | n | u | x | n | n | x
Cc1ccc(-c2nc(=Nc3c(C)cc(C)cc3C)sn2-c2ccccc2)cc1 | x | x | n | x | x | x
Cc1cc2cc(CNC(=O)c3ccc(S(=O)(=O)N4CCCC4)cc3)ccc2n1C | u | n | n | n | n | n
CN(C)CC/C=C1/c2ccccc2CSc2ccccc21 | x | x | x | x | n | x
CC(C)C(C(=O)O)N1C(=O)/C(=C/c2cccn2C)SC1=S (configuration not stated) | n | n | n | n | n | x
O=C(O)Cc1cccc(OCCCN(Cc2cccc(C(F)(F)F)c2Cl)CC(c2ccccc2)c2ccccc2)c1 | u | 11µM | n | u | n | 25µM
CC1=Nc2ccccc2/C1=C\c1nc(-c2ccc(F)cc2)oc1O | u | n[0.501 µM] | n | n | n | u
Cc1c(P(=S)(c2ccccc2)c2ccccc2)c2ccccc2n1C(=O)NCc1ccccc1 | x | x | n | x | x | x
O=c1oc2ccccc2c2oc3cc(O)c(O)cc3c12 | 25µM | n | n | 10µM! | u | 35µM
CCNc1ncc2nc(-c3ccc(F)cc3)c(=O)n(CCc3ccccc3)c2n1 | 28.2µM | n | x | n | n | 79.4µM
Cc1c(CCOC(=O)c2ccc(N3CCOCC3)c([N+](=O)[O-])c2)sc[n+]1CC#N | u | n | n | n | n | u

High-throughput results: PubChem BioAssay, National Center for Advancing Translational Sciences (NCATS)
